These results are taken from PubChem BioAssay (EPA / NIEHS).

“And” between values parts separate entries of the source, which are not always exact repeats. Equal entries are not always repeated. Records with an inconclusive call do not appear. Where a structure was tested more than once in an assay, its records may differ in their call. The source made the active and inactive calls. Rule for the calls, unless noted: active = hit-call score of the fitted dose curve at least 0.9, where 1 is the maximum; inconclusive = response in the unintended direction; inactive = score below 0.9.

Assay [1] is described as follows: ATG_TGFb_CIS: Attagene CIS-FACTORIAL HepG2 Assay for human Transforming Growth Factor (TGF) (AID 2282967; active = hit-call score of the fitted dose curve at least 0.9, where 1 is the maximum; inactive = score below 0.9). The note with it: HepG2 Attagene CIS TGFb reporter, mRNA transcription; actives raise or lower the signal. Summed up:
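Readout: fluorescently labeled reporter cDNA fragments resolved by capillary electrophoresis after RT-PCR. Transfected HepG2 cells dosed for 24 h; endogenous TF activity at TGFB1-linked cis element; gain or loss fitted relative to DMSO.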

Assay [2] concerns the target Nuclear receptor subfamily 1 group I member 3 (Homo sapiens) (UniProt Q14994). The assay can be described thus: ATG_CAR_TRANS: Attagene TRANS-FACTORIAL HepG2 Assay for human Constitutive Androstane Receptor (CAR) (AID 2282969).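 Note: activators raise reporter mRNA above DMSO so AC50 marks induction.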 Conditions: HepG2 Attagene TRANS-FACTORIAL CAR reporter. Summed up: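 Readout is reporter mRNA induction, quantified by fluorescent primer extension and capillary electrophoresis after RT-PCR. Cells were HepG2 transiently carrying chimeric NR-Gal4 constructs with GAL4-UAS reporters, treated for 24 h; activity scored upward from DMSO.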

In assay [3] the target is Estrogen receptor (Homo sapiens) (UniProt P03372). Put plainly: ATG_ERa_TRANS: Attagene TRANS-FACTORIAL HepG2 Assay for human Estrogen Receptor alpha (ERa) (AID 2282970). The note with it: HepG2 Attagene TRANS ERa GAL4 reporter, mRNA. Summed up: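 Multiplexed cell-based reporter format in HepG2: chimeric ERa-Gal4 protein drives GAL4-UAS reporter transcription. Fluorescent reporter mRNA quantified by capillary electrophoresis 24 hours after dosing; endpoint fitted as signal gain against DMSO.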
Chain of Estrogen receptor (Homo sapiens) (P03372 whole entry, looked up, the tested form may be a part): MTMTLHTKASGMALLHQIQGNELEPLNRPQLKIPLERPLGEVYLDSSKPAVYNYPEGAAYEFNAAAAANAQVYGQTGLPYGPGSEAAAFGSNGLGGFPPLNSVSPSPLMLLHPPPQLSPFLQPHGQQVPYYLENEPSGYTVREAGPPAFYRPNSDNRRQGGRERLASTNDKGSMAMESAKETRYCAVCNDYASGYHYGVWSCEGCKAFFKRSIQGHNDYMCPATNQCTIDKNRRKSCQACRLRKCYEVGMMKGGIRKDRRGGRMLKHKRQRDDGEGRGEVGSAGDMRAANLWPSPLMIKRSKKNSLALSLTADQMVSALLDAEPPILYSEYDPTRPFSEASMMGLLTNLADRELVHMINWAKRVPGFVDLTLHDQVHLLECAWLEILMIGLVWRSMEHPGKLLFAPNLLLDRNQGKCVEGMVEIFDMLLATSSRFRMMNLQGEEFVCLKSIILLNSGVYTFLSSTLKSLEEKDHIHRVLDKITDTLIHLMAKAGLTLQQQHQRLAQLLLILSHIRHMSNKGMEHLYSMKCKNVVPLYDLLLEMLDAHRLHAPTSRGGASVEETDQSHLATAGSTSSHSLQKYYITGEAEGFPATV

The target in assay [4] is X-box-binding protein 1 (Homo sapiens) (UniProt P17861). Put plainly: ATG_Xbp1_CIS: Attagene CIS-FACTORIAL HepG2 Assay for human X-box Binding Protein 1 (XBP1) (AID 2282972; active = hit-call score of the fitted dose curve at least 0.9, where 1 is the maximum; inactive = score below 0.9). The note with it: HepG2 XBP1 cis-element reporter, Attagene multiplex; actives raise or lower the signal. Summed up:
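After a 24-hour chemical exposure of HepG2 cells carrying cis-regulated reporters, reporter mRNA levels are assessed. Quantification uses RT-PCR, 6-FAM labelling and capillary electrophoresis. Gain- or loss-of-signal is fitted against DMSO.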

The nature of assay [5]: ATG_M_19_TRANS: Attagene TRANS-FACTORIAL HepG2 Assay for M19 Transcription Factor (Internal Marker) (AID 2282974). Conditions: HepG2 Attagene TRANS-FACTORIAL M19 internal marker reporter. Summed up:
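Multiplexed TRANS format: HepG2 liver cells bearing transient GAL4-UAS reporter units, chemical treatment 24 h, reporter transcripts quantified by RT-PCR plus capillary electrophoresis. DMSO defines baseline.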

Assay [6] concerns the target Glucocorticoid receptor (Homo sapiens) (UniProt P04150). The assay can be described thus: ATG_GR_TRANS: Attagene TRANS-FACTORIAL HepG2 Assay for human Glucocorticoid Receptor (GR) (AID 2282978).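 Note: activators score as hits since higher reporter transcript over DMSO is fitted.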 The note with it: HepG2 Attagene TRANS GR reporter, mRNA transcription. Summed up: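 Transiently transfected HepG2 cells express chimeric NR-GAL4 proteins acting on GAL4-UAS reporter units. Compounds are applied for 24 h. mRNA induction over DMSO is measured by capillary electrophoresis.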

In assay [7] the target is Bile acid receptor (Homo sapiens) (UniProt Q96RI1). The assay can be described thus: ATG_FXR_TRANS: Attagene TRANS-FACTORIAL HepG2 Assay for Farnesoid X Receptor (FXR) (AID 2282979).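 Note: hits raise reporter mRNA above DMSO so AC50 marks FXR activation.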 Conditions: HepG2 Attagene TRANS FXR-GAL4 reporter transcription. Summed up:
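After 24 h chemical treatment of transfected HepG2 cells, GAL4-UAS reporter transcripts driven by an exogenous FXR-GAL4 fusion were measured by RT-PCR and capillary electrophoresis. Increases over DMSO were fitted.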

The target in assay [8] is Hepatocyte nuclear factor 4-alpha (Homo sapiens) (UniProt P41235). Put plainly: ATG_HNF4a_TRANS: Attagene TRANS-FACTORIAL HepG2 Assay for human Hepatocyte Nuclear Factor 4 alpha (HNF4a) (AID 2282982). The note with it: HepG2 HNF4a transactivation reporter, mRNA readout. Summed up: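 Transfected HepG2 reporter cells are dosed for 24 h; reporter RNA is reverse-transcribed, amplified, fluorescently labelled and HpaI-digested before CE sizing. Positive-direction fit against DMSO.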
Chain of Hepatocyte nuclear factor 4-alpha (Homo sapiens) (P41235 whole entry, looked up): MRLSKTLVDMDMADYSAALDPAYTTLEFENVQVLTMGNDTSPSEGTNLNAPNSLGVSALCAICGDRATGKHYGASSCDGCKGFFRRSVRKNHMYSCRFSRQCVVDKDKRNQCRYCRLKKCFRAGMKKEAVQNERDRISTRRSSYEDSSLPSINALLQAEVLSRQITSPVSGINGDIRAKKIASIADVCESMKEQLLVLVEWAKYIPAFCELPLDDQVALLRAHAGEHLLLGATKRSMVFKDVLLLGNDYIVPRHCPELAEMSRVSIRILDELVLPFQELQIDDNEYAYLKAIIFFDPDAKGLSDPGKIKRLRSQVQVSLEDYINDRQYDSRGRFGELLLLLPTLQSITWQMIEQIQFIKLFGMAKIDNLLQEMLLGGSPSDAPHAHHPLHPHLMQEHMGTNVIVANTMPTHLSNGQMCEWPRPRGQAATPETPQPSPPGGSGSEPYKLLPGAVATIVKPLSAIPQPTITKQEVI

Assay [9] deals with Nuclear receptor subfamily 4 group A member 2 (Homo sapiens) (UniProt P43354). The assay can be described thus: ATG_NURR1_TRANS: Attagene TRANS-FACTORIAL HepG2 Assay for human Nuclear Receptor Related Protein 1 (NURR1) (AID 2282985). Conditions: HepG2 Attagene TRANS reporter, mRNA readout. Summed up:
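Cells: HepG2, transiently transfected. Exposure: 24 h. Detection: fluorescence of labelled RT-PCR products separated by capillary electrophoresis; upward fit versus DMSO.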

In assay [10] the target is Transcriptional activator Myb (Homo sapiens) (UniProt P10242). Put plainly: ATG_Myb_CIS: Attagene CIS-FACTORIAL HepG2 Assay for human Myeloblastosis (Myb) Proto-Oncogene Transcription Factor (AID 2282986; active = hit-call score of the fitted dose curve at least 0.9, where 1 is the maximum; inactive = score below 0.9). The note with it: HepG2 Attagene CIS-FACTORIAL Myb reporter transcription; actives raise or lower the signal. Summed up: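 Using HepG2 liver cells bearing transiently transfected cis-promoter reporter constructs, the assay measures induction or loss of reporter mRNA after 24 hours of dosing. Detection used fluorescently labeled RT-PCR products separated by capillary electrophoresis.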
Chain of Transcriptional activator Myb (Homo sapiens) (P10242 whole entry, looked up): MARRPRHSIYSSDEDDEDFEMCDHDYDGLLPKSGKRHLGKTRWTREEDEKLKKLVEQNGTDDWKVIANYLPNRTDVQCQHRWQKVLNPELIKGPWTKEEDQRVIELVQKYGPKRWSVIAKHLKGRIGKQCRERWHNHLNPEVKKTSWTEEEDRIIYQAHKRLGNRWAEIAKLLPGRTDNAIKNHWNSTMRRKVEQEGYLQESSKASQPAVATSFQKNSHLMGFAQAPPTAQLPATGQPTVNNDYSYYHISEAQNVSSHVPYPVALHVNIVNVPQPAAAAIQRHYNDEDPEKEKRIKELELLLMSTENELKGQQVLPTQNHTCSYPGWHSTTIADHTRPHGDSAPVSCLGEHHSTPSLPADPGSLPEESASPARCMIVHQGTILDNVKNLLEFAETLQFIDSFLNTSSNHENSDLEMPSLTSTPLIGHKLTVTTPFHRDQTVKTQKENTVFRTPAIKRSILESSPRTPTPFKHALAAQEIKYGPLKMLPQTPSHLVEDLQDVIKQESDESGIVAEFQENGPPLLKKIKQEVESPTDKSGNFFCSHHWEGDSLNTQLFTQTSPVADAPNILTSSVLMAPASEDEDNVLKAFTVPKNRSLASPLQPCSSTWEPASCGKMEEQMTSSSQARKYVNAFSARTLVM

For assay [11], the target named is Nuclear respiratory factor 1 (Homo sapiens) (UniProt Q16656). Put plainly: ATG_NRF1_CIS: Attagene CIS-FACTORIAL HepG2 Assay for human Nuclear Respiratory Factor 1 (NRF1) Orphan Gene (AID 2282987; active = hit-call score of the fitted dose curve at least 0.9, where 1 is the maximum; inactive = score below 0.9). Conditions: HepG2 NRF1 cis-element reporter, Attagene multiplex; actives raise or lower the signal. Summed up:
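Reporter mRNA induction or loss in HepG2 cells after 24 h dosing; cis-regulated reporter constructs report endogenous transcription-factor activity. Quantified by RT-PCR/capillary electrophoresis fluorescence, DMSO-referenced.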

Assay [12] in a line: ATG_NFI_CIS: Attagene CIS-FACTORIAL HepG2 Assay for human Nuclear Factor I (NFI) (AID 2282989; active = hit-call score of the fitted dose curve at least 0.9, where 1 is the maximum; inactive = score below 0.9). Conditions: HepG2 cis-regulatory reporter, NFI response element transcription; actives raise or lower the signal. Summed up:
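Read-out: reporter mRNA via RT-PCR plus capillary electrophoresis with fluorescence detection. Transiently transfected HepG2 (endogenous TF activity on cis promoters), 24 h compound exposure; gain or loss of signal fitted against DMSO.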

The target in assay [13] is Steroid hormone receptor ERR1 (Homo sapiens) (UniProt P11474). The assay can be described thus: ATG_ERRa_TRANS: Attagene TRANS-FACTORIAL HepG2 Assay for human Estrogen-Related Receptor alpha (ERRa) (AID 2282971). The note with it: HepG2 Attagene TRANS reporter, ERRa transactivation. Summed up:
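Signal gain relative to DMSO for an ERRa-Gal4 chimeric receptor, read as reporter mRNA by RT-PCR/capillary electrophoresis. Human HepG2 liver cells, transient multiplex reporter transfection, 24 h chemical exposure.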

Assay [14] is described as follows: ATG_GAL4_TRANS: Attagene TRANS-FACTORIAL HepG2 Assay for GAL4 (Internal Marker) (AID 2282976). Conditions: HepG2 Attagene TRANS GAL4 internal marker reporter. Summed up:
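Liver HepG2 line bearing multiplexed GAL4-UAS reporter constructs; 24 h chemical treatment. Transcripts were quantified as fluorescent fragments on capillary electrophoresis after RT-PCR and HpaI cut, with activity fitted upward from DMSO.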

In assay [15] the target is Estrogen-related receptor gamma (Homo sapiens) (UniProt P62508). Put plainly: ATG_ERRg_TRANS: Attagene TRANS-FACTORIAL HepG2 Assay for human Estrogen-Related Receptor gamma (ERRg) (AID 2282977).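 Note: hits increase reporter signal over DMSO so potencies reflect activators.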 Conditions: HepG2 Attagene TRANS reporter, ERRg transactivation. Summed up: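 Transient HepG2 transfectants, 24 h compound exposure, GAL4-UAS reporter mRNA by RT-PCR/6-FAM labelling/capillary electrophoresis; positive direction vs DMSO.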
Chain of Estrogen-related receptor gamma (Homo sapiens) (P62508 whole entry, looked up, the tested form may be a part): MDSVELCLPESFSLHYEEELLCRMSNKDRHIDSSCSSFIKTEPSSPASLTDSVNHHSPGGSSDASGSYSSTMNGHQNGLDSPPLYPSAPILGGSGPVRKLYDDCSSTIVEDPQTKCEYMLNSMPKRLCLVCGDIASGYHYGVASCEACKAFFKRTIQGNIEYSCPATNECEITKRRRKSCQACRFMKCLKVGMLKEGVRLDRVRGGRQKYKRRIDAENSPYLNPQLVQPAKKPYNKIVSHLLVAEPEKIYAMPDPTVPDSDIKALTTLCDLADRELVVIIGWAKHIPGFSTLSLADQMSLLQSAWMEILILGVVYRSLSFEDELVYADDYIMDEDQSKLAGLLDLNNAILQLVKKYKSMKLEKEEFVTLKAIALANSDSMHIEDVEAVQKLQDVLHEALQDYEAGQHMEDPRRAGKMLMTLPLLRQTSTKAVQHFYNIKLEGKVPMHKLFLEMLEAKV

In assay [16] the target is Oxysterols receptor LXR-beta (Homo sapiens) (UniProt P55055). Put plainly: ATG_LXRb_TRANS: Attagene TRANS-FACTORIAL HepG2 Assay for human Liver X Receptor beta (LXRb) (AID 2282981). Conditions: HepG2 Attagene TRANS GAL4-LXRb reporter, mRNA. Summed up:
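Cells: HepG2, transiently transfected with GAL4-UAS reporter units plus LXRb-Gal4 fusion. Treatment: 24 h. Detection: reporter mRNA by RT-PCR, 6-FAM labelling, HpaI digestion, capillary electrophoresis.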

Assay [17] has as its target Oxysterols receptor LXR-alpha (Homo sapiens) (UniProt Q13133). Put plainly: ATG_LXRa_TRANS: Attagene TRANS-FACTORIAL HepG2 Assay for human Liver X Receptor alpha (LXRa) (AID 2282980). The note with it: HepG2 Attagene TRANS reporter, LXRa transactivation. Summed up:
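In this multiplexed TRANS system, compounds act on HepG2 cells carrying GAL4-UAS reporter units and a receptor-GAL4 fusion for 24 h. Induced reporter RNA is amplified, fluorescently labelled and sized by capillary electrophoresis, with DMSO as baseline.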

Assay [18] in a line: ATG_M_06_TRANS: Attagene TRANS-FACTORIAL HepG2 Assay for M06 Transcription Factor (Internal Marker) (AID 2282983).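 Note: reporter transcript level by RT-PCR then capillary electrophoresis fluorescence.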 The note with it: HepG2 Attagene TRANS M06 internal marker reporter. Summed up: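 Internal-marker background readout from a multiplexed TRANS reporter system in HepG2; 24 h dosing; mRNA induction quantified by RT-PCR plus capillary electrophoresis fluorescence; DMSO as negative control and baseline.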

Assay [19] can be described thus: ATG_M_32_TRANS: Attagene TRANS-FACTORIAL HepG2 Assay for M32 Transcription Factor (Internal Marker) (AID 2282984).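 Note: transcript level of a background control reporter unit measured by RT-PCR and capillary electrophoresis.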 The note with it: HepG2 Attagene TRANS M32 internal marker reporter. Summed up: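 Using transiently transfected HepG2 cells exposed to test chemicals for 24 h, reporter transcripts are converted to labelled cDNA fragments and quantified by capillary electrophoresis. DMSO defines the activity baseline.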

Chain of Nuclear respiratory factor 1 (Homo sapiens) (Q16656 whole entry, looked up): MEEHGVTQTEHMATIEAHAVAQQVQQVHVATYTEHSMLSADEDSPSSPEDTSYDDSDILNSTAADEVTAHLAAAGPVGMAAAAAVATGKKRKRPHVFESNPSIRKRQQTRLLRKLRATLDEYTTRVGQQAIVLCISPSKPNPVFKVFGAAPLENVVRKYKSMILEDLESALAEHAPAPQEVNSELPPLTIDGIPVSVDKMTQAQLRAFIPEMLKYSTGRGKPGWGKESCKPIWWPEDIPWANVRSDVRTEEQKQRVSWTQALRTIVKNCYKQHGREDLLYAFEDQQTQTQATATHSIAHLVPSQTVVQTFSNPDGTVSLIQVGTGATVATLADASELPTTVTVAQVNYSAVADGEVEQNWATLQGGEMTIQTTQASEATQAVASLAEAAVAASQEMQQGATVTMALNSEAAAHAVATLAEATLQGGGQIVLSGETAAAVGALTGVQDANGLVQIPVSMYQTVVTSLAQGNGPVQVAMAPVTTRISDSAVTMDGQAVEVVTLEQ
Chain of Nuclear receptor subfamily 4 group A member 2 (Homo sapiens) (P43354 whole entry, looked up): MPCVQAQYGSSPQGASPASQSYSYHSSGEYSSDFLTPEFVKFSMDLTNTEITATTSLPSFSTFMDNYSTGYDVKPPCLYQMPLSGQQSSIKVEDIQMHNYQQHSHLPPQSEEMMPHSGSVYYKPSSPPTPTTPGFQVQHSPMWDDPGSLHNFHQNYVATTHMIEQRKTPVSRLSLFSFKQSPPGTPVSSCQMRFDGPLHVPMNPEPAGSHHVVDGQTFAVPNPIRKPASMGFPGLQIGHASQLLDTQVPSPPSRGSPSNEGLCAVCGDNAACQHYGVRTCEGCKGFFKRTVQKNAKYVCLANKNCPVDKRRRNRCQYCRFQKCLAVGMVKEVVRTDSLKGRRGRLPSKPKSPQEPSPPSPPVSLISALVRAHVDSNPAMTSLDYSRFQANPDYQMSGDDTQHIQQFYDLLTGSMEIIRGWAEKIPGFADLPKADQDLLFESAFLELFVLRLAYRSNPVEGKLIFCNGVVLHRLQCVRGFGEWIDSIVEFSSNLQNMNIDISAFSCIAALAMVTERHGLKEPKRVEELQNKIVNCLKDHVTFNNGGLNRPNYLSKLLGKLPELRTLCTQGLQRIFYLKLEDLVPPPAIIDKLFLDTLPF
Chain of Steroid hormone receptor ERR1 (Homo sapiens) (P11474 whole entry, looked up, the tested form may be a part): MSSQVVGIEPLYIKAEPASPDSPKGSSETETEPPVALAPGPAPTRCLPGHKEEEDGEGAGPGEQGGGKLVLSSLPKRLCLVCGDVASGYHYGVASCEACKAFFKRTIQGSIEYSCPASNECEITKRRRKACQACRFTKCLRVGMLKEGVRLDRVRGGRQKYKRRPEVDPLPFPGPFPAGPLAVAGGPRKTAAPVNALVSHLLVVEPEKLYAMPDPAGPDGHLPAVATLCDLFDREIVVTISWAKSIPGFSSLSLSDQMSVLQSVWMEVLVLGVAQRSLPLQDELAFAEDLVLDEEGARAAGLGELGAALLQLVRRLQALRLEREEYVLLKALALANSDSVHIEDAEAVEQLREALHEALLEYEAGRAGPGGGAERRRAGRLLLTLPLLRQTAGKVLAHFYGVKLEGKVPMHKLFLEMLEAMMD
Chain of Oxysterols receptor LXR-alpha (Homo sapiens) (Q13133 whole entry, looked up, the tested form may be a part): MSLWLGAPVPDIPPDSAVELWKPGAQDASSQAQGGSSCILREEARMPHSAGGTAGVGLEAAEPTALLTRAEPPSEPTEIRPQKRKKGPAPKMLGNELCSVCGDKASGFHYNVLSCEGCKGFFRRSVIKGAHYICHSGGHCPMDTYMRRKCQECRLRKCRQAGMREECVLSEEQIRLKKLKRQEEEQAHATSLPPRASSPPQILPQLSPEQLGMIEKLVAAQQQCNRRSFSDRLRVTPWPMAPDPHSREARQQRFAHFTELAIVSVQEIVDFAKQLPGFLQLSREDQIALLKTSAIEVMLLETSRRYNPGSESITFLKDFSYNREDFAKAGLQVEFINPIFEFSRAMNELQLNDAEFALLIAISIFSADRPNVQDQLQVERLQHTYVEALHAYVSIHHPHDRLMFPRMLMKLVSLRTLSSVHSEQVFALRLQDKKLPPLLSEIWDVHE
Chain of X-box-binding protein 1 (Homo sapiens) (P17861 whole entry, looked up): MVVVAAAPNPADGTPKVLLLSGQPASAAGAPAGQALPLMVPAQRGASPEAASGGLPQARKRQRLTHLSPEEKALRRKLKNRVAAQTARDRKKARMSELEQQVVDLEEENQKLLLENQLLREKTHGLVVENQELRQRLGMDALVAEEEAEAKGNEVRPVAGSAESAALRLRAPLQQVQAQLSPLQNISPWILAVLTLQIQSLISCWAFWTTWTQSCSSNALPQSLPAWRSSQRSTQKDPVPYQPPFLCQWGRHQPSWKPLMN
Chain of Nuclear receptor subfamily 1 group I member 3 (Homo sapiens) (Q14994 whole entry, looked up, the tested form may be a part): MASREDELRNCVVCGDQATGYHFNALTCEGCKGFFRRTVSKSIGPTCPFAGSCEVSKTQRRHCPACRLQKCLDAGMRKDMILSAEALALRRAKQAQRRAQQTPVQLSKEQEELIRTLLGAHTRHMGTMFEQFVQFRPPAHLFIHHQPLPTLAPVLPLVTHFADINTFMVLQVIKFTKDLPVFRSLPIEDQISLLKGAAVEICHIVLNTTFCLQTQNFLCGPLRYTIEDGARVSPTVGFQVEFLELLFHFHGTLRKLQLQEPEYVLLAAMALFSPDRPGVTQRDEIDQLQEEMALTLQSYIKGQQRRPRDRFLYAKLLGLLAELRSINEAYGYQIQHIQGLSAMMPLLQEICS

In the case of `COc1cc(C(C)C)c2c(c1)S(=O)(=O)N(COc1cc(=O)n3cccc(OCCN4CCCCC4)c3n1)C2=O`, the call in [1], in [5], in assay [6], in assay [8], in assay [9] and in assay [10] was inactive. For the same compound, in assay [11], the compound was classed as inactive. Further, the AC50 in assay [2] was 2.75 µM (active); in assay [3] it was 2.75 µM (active); in assay [4] it was 6.56 µM (active); in assay [7], 4.68 µM (active); in [12], 3.64 µM (active).

In the case of `OCc1ccccc1`, the result in assay [1], in assay [2], in assay [13], in [4], in [5] and in [14] was inactive. Besides, the compound was classed as inactive in assay [15], in assay [6], in [16], in assay [8], in assay [9] and in assay [10]. In addition, the compound was classed as inactive in assay [11] and in assay [12]. In addition, the AC50 in [9] is 14.2 µM (active).

Consider `FC(F)(F)C(F)(F)C(F)(F)C(F)(F)C(F)(F)C(F)(F)I`, for which the result in [1], in assay [2], in [13], in assay [4], in assay [5] and in [14] was inactive. Also, the outcome in assay [15], in assay [6], in assay [7], in assay [17], in assay [16] and in [9] was inactive. The compound was classed as inactive in assay [10], in [11] and in assay [12]. Besides, the AC50 in [3] is 13.7 µM (active) and 17 µM (active).

`CCn1nc(C)c2c1C(=O)NCC(c1ccc(O)cc1)=N2`: the call in [1], in assay [2], in assay [3], in [4], in assay [14] and in [6] was inactive. The outcome in assay [16], in [8], in assay [9], in assay [10], in [11] and in assay [12] was inactive.

In the case of `Cc1nc(-c2ccccn2)ncc1C(=O)Nn1cc(C)c2cc(F)ccc21`, the outcome in [1], in assay [2], in assay [13], in assay [4], in [5] and in [14] was inactive. The outcome in [15], in assay [10], in [11] and in assay [12] was inactive.

Regarding `C=CN1CCCC1=O`, the result in assay [1], in [2], in [3], in assay [4], in [16] and in assay [18] was inactive. In addition, the call in assay [9], in assay [10], in assay [11] and in assay [12] was inactive.

On to `C[Si](C)(C)C(F)(F)C(F)(F)C(F)(F)F`, for which the compound was classed as inactive in [1], in assay [2], in [3], in assay [13], in [4] and in assay [5]. The call in [14], in assay [15], in assay [6], in [7], in assay [17] and in assay [16] was inactive. For the same compound, the compound was classed as inactive in assay [8], in [19], in assay [9], in assay [10], in assay [11] and in assay [12].

On to `O=C(Cl)C(F)(F)C(F)(F)C(F)(F)C(=O)Cl`, for which the compound was classed as inactive in assay [1], in [2], in assay [3], in assay [13], in assay [4] and in assay [5]. Moreover, the outcome in assay [14], in assay [15], in [6], in assay [7], in assay [17] and in [16] was inactive. For the same compound, the compound was classed as inactive in assay [8], in assay [10], in assay [11] and in [12].

Broadly, the AC50 is the concentration at which the activity in the assay is half-maximal.
